The record followed here is PubChem BioAssay (NCI).

Each structure is given as a SMILES string. Compounds without any hit were thinned out: in the full panel of roughly 83,000, 20% have a hit.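 The endpoint reported here, percent growth, reads 100 for growth as untreated, 0 for no net growth and -100 for all cells dead.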 Unmarked numbers belong to inactive results. Calls of active or inactive are those of the source. How the source made its calls: active means growth percent below 10; inactive means the rest.

The assay concerns HL-60(TB) leukemia. The assay is described as follows: NCI-60 one-dose screen, 48 h (100 = growth as untreated, 0 = no growth, -100 = all killed). The settings on record: 10 µM unless noted.
Regarding `c1ccc(-c2n(Cc3ccc4ccccc4n3)cc[n+]2Cc2ccc3ccccc3n2)cc1`, the growth was -33.1% (active). For the compound `C[C@H]1c2ccccc2CN1CCCOc1cc2c(cc1OCC1CC1)C1(CCCC1)C(N)=N2`, the growth was 31%.

With `CC(=O)NCc1cc(C)c(C)cc1C`, the growth was 99.2%. With `CC(Cc1ccco1)C(=O)NC(N)=O` (centres undefined), the growth is 87.5%. As to `C#CCCCCCCC[C@@H]1OC(=O)[C@H]([C@@H](C)CC)NC(=O)[C@@H]([C@@H](C)CC)NC(=O)CC(=O)[C@@H]1C`, the growth is 107%. In the case of `Nc1ccn(C2CC(N)C(CO)O2)c(=O)n1` (centres undefined), the growth is 84.6%. Take `CCCCNC(=O)c1ccc(OCC)cc1`: the growth was 99.5%. `COc1ccc2c(c1)cn1c3ccc(O)cc3nc(N)c21`: the growth is -15.8% (active).

As to `O=c1ccc(N=Nc2ccccc2)ccc1Cl`, the growth was 42.8%. Turning to `CCC(=O)N1C/C(=C/c2ccc(OC)cc2)C(=O)/C(=C/c2ccc(OC)cc2)C1`, the growth was 25.1%. For `O=C(/C=C\c1ccc(OCCCCCC[P+](c2ccccc2)(c2ccccc2)c2ccccc2)cc1)c1ccc2c(c1)OCCO2`, the growth was -13.2% (active). For the compound `C=C(C)[C@@H]1CC[C@]2(CO)CC[C@]3(C)[C@H](CC[C@@H]4[C@@]5(C)CCC(NCCc6ccc(O)cc6)C(C)(C)[C@@H]5CC[C@]43C)[C@@H]12` (some centres undefined), the growth is -50.4% (active). For `Fc1ccc2[nH]cc(-c3nc(-c4c[nH]c5c(Cl)nccc45)cs3)c2c1` the value was 35.4%; for `Cc1cc(C)c2c(NC(=O)Nc3ccc(Cl)c(Cl)c3)n[nH]c2n1`, 96.9%. Regarding `CC1CN(CCCOC(=O)Nc2ccc(Cl)cc2)CCN1C(C)(C)C` (centres undefined), the growth was 96.1%. With `CCCCCCCCCC[N+](C)(C)C`, the growth was -6.93% (active).

For `CN(C)c1ccc(C2Nc3ccccc3-n3cccc32)cc1` (centres undefined), the growth was 123%. With `O=C1c2ccc3c4c(ccc(c24)C(=O)N1CCCNCc1ccccc1F)C(=O)N(CCCNCc1ccccc1F)C3=O`, the growth is -59% (active). For `COc1ccc(-c2cc(C(=O)N3N=C(c4ccc(N)cc4)CC3c3ccc(OC)cc3)c3cc(OC)ccc3n2)cc1` (centres undefined) the value was -7.72% (active).

As for `[Cl-].[Rh+3].c1ccc(-c2ccnc3c2ccc2c(-c4ccccc4)ccnc23)cc1.c1ccc(-c2ccnc3c2ccc2c(-c4ccccc4)ccnc23)cc1.c1ccc(-c2ccnc3c2ccc2c(-c4ccccc4)ccnc23)cc1`, the growth was 99.9%.

For the compound `C=CC[n+]1c(/C=C/C=C2\N(C)c3ccccc3C2(C)C)sc2ccc(OC)cc21`, the growth is -21% (active). Consider `COc1cc(/C=C/C(=O)c2cccc(-n3cc(-c4ccc(Cl)cc4)[nH]c3=O)c2)cc(OC)c1OC`, for which the growth was 62.7%. Consider `O=C1/C(=C\c2coc3ccccc3c2=O)c2ccccc2N1c1c(Cl)cccc1Cl`, for which the growth was 33.8%. For `COc1cc(CNC(=O)Cc2ccccc2)ccc1OCc1cn(-c2ccc(F)cc2)nn1`, the growth was 104%.
